Reference: PubChem BioAssay AID1224897 (Sanford-Burnham Center for Chemical Genomics, 2016)
The other results are listed elsewhere or left out. Calls of active or inactive are those of the source. The rule behind the calls is not given here.

Biological target: Hepatocyte nuclear factor 4-alpha (Homo sapiens) (UniProt P41235)
Assay: change in HNF4A binding to DNA, retest, confirmation, biochemical, fluorescence polarization, FITC-DNA (AID 1224897)
Conditions: 1 h, at 12.5 µM, hits give high values

Sequence of Hepatocyte nuclear factor 4-alpha (Homo sapiens) (P41235 whole entry, looked up): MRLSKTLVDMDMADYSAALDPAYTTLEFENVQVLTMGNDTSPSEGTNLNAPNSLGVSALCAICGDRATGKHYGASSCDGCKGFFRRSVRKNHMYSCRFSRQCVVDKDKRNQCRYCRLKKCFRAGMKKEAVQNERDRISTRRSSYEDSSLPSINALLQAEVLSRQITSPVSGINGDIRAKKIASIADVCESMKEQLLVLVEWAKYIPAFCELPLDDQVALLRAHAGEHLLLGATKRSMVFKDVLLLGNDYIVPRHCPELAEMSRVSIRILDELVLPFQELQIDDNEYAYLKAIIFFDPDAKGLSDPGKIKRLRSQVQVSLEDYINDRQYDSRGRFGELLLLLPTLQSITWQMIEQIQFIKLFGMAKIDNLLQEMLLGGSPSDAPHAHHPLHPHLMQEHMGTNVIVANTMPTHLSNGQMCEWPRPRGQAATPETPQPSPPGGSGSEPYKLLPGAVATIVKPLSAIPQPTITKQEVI

Question: How did the activity change turn out when `O=C1/C(=C/c2coc3ccc(O)cc3c2=O)SC(=S)N1c1ccccc1` was run?
Answer: The activity change was 57% (active).

Question: How did the activity change turn out when `C#CCOCCOCCOCCNc1nc(N2CCN(C(=O)C([C@@H](C)O)n3cc([C@@H](N)CCCCN)nn3)CC2)nc(N2CCN(C(=O)[C@H](CCCCN)n3cc(CN)nn3)CC2)n1` (some centres undefined) was run?
Answer: Its activity change is 108% (active).

Question: For `Cn1c2ccccc2c2cc(/C=C(\NC(=O)c3ccccc3)C(=O)NCC(=O)O)ccc21`, which activity change is on record?
Answer: The activity change was 45.6% (active).

Question: How did the activity change turn out when `COc1ccc(-c2nc3cc(C)ccn3c2NC2CCCCC2)cc1SC1CCCCC1` was run?
Answer: The activity change was 37.6% (active).

Question: `CCC(C)N1C(=O)S/C(=C/c2ccc(Sc3nc4ccccc4[nH]3)o2)C1=O` (centres undefined) was tested. Which activity change did it give?
Answer: Its activity change is 76.4% (active).

Question: Which activity change does the source give for `Fc1cccc(Cc2c(-c3cccc(Cl)c3)nc3ccc(Br)cn23)c1` here?
Answer: Its activity change is 51% (active).

Question: How did the activity change turn out when `Cn1cccc1/C=C1\SC(=S)N(NC(=O)c2ccc(Cl)cc2)C1=O` was run?
Answer: The activity change was 72.5% (active).

Question: For `C/C(=N/Nc1nc(-c2ccccc2)c(CC(=O)O)s1)c1ccccc1`, which activity change is on record?
Answer: Its activity change is 57.6% (active).

Question: How did the activity change turn out when `Cc1cccc(COc2ccccc2/C=N/Nc2ccc([N+](=O)[O-])cc2)c1` was run?
Answer: Its activity change is 56.9% (active).
